Shown are actives, neighbours in structure and some others; about 7.3% of the full set was active somewhere.
HCV inhibitor = HCV inhibition; Huh7.5.1 HCVcc-Cre infection, luciferase reporter, 44 h; Potency, µM (titrated, usually from 41.8 µM), usual class: inhibitors; 340,000 compounds, 3.4% hits; active means well fitted inhibition curve with a large enough effect; inconclusive means small, poorly fitted or top-dose-only effect, or another doubt; inactive means no such curve, though single readings can be large or run the other way
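Seed cells (1,000/well) for 4 h; treat with compound and infect with HCVcc-Cre, moi about 0.5. Incubate 44 h, then detect luciferase activity.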
VACV Venus inh = inhibitors of vaccinia virus (Venus reporter); Potency, µM (titrated, usually from 36.5 µM), usual class: inhibitors; 330,000 compounds, 0.46% hits; Vaccinia virus Venus reporter expression, fluorescence; AID 720580; calls by dose curve; tested in A549 cells; further: nearly all actives have a fitted effect of over 30% in size
FMDV antiviral = blocks foot and mouth disease virus. FMDV antiviral cell-based qHTS. Potency, µM (series often up to 57.9 µM), actives largely listed as inhibitors. 410,000 compounds, 1.2% hits; calls by dose curve; tested in HEK293T cells; further: read-out not given here; nearly all actives have a fitted effect of over 45% in size
HCMV antiviral = inhibitors of human cytomegalovirus; HFF cells, HCMV-luciferase reporter, 72 h; active compounds read low; 410,000 compounds, 4.5% hits; activity change, negative = inhibition, % at 57.5 µM; in the data active means activity change below about -60%; inconclusive means no clear call, values can overlap the other calls; inactive means above about -39%
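Cell-based, HFFs, 1000 cells/well, 16 h 37C; cpds in DMSO + HCMV-luc, MOI 1 PFU/cell; 72 h 37C; OneGlo luminescence after 5 min RT; norm. to buffer vs Salinomycin 10uM.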
Vaccinia mCherry = vaccinia inhibition (mCherry reporter) | AID 720579 | 310,000 compounds, 0.63% hits | Potency, µM (series often up to 36.5 µM), usual class: inhibitors | Vaccinia virus mCherry reporter infection, fluorescence; calls by dose curve; tested in A549 cells; further: nearly all actives have a fitted effect of over 35% in size
Numbers stand for hits; i = inactive; ? = inconclusive; nt = no result given; + = active, no number; ! = not active in a repeat; [ ] = dose if it differs, or a comment.

SMILES	HCV inhibitor	VACV Venus inh	FMDV antiviral	HCMV antiviral	Vaccinia mCherry
COc1ccc(-n2c(C)c3c(C)nnc(C)c3c2C)cc1OC	nt	i	i	-60	?
CCN1CCN(Cc2ccc(C)cc2C)CC1	i	nt	i	i	nt
NC(=O)C1CCN(c2ccc(S(=O)(=O)N3CCC(Cc4ccccc4)CC3)cn2)CC1	?	i	?	-67.3	i
O=C(O)c1cc2nc(-c3ccccc3)cc(-c3ccccc3)n2n1	i	i	i	i	i
O=C(c1ccccc1)c1coc2c1C(=O)c1ccccc1C2=O	i	i	?	i	i
CCCc1cnc2c(c1SCC(=O)N(C)c1ccccc1)c(=O)n(C)c(=O)n2C	nt	i	i	i	i
CCCCNC1=CC(=O)C(=O)c2ccccc21	11µM	nt	35µM	i	nt
CC(C)NC(=O)CN1C(=O)c2cccnc2Sc2ccccc21	nt	i	i	i	i
O=C(NNc1nc2c(F)cc(F)cc2s1)c1ccccc1	i	i	i	-69.7	i
CC(C)c1cc(Br)ccc1OCCCN1C(=O)NC(C)(C)C1=O	13µM	nt	?	i	nt
CCN1/C(=C\c2ccc3cc(C)ccc3[n+]2CC)Sc2cc(C)c(C)cc21	2.8µM	nt	?	-97	nt
Cc1ccc(/C=C/C(=O)c2ccccc(=O)c2O)c(C)c1	?	?	?	-82	?
COc1ccc(N2C3=[N+](CCCC3)CC2(C)O)cc1 (centres undefined)	i	nt	i	-77.9	nt
COc1ccc(/C=N\NC(=O)c2ccccc2Cl)cc1COc1c(F)c(F)c(F)c(F)c1F	2.24µM	?	?	i	?
CCN(CC)c1ccc(NC(=O)c2ccc(=O)[nH]c2)cc1S(=O)(=O)Nc1ccccc1OC	22µM	i	i	i	i
CCOC(=O)/C=C/C(=O)Nc1cccc([N+](=O)[O-])c1	?	i	25µM	nt	i
CC(C)CCn1c(Sc2nc3ccccc3o2)nc2c1c(=O)[nH]c(=O)n2C	?	?	i	-78.4	?
COCC1CN(CCc2ccc(F)cc2)S(=O)(=O)c2c(OCCN3C(=O)[C@@H]4[C@H](C3=O)[C@@H]3C=C[C@H]4C3)cccc2O1 (some centres undefined)	nt	nt	nt	i	nt
COc1cc(CNCCCN2CCOCC2)cc(Br)c1OCc1ccc(Cl)cc1	1.8µM	nt	40µM	-99	nt
COc1cc(F)ccc1-c1csc(C(C)(O)c2ccccc2)n1 (centres undefined)	nt	i	i	i	i
CC(C)CCNC(=O)CN1C(=O)c2cccnc2Sc2ccccc21	nt	i	i	i	i
Cc1oc(-c2ccc(Cl)cc2)nc1CS(=O)CC(=O)NCCCN1CCN(Cc2ccccc2)CC1 (centres undefined)	1.3µM	nt	i	-93	nt
CN(Cc1ccc(Cl)cc1)C(=O)CNC(=O)C12CC3CC(CC(C3)C1)C2	i	i	?	i	i
O=c1oc2ccccc2c(Cl)c1CN1CCCCC1	?	nt	?	-63.6	nt
C/C(=N\NC(=O)c1c[nH]c2ccccc12)c1ccco1	i	i	nt	i	i
SMILES	HCV inhibitor	VACV Venus inh	FMDV antiviral	HCMV antiviral	Vaccinia mCherry
COCCn1c(=O)c(-c2cc(F)cc(F)c2)nc2cnc(OC)nc21	nt	nt	i	nt	nt
CN(C)S(=O)(=O)c1cccc(-n2sc3ccccc3c2=O)c1	i	i	i	i	i
CC(=O)c1ccc(NC(=O)C[n+]2cccc(C)c2)cc1	i	nt	i	i	nt
O=C(NNc1nc(-c2ccc(F)cc2)cs1)c1ccccc1	?	i	i	-99	i
OC1(c2ccc(Cl)c(C(F)(F)F)c2)CCN(CCCC(c2ccc(F)cc2)c2ccc(F)cc2)CC1	nt	nt	nt	-99	nt
Cc1ccccc1C(=O)NC1CCN(CC(=O)Nc2c(C)cccc2C)CC1	i	nt	?	i	nt
CCc1ccc(NC(=O)c2cc3c(C)nc4ccccc4c3o2)cc1	?	i	?	i	i
O=C1Nc2ccccc2C(=O)N2[C@H](c3ccccc3)[C@@H]3C(=O)N(Cc4ccccc4)C(=O)[C@@H]3[C@H]12	i	i	i	i	i
CC(C)C[C@@H](CN1CCC[C@@H]1CN1C(=S)NC[C@@H]1Cc1ccccc1)N1C[C@H](Cc2ccc(O)cc2)N(CC2CCCCC2)C1=S	nt	i	i	i	i
O=C(CS(=O)c1ccc(F)cc1)Nc1ccccc1Cl (centres undefined)	i	i	i	-77	i
CCOc1ccccc1CN1C(=O)c2ccccc2C1C(=O)NC1CCCCCC1 (centres undefined)	nt	i	i	i	i
CC(=O)Oc1c(C)cc(O)c2ccccc12	10µM	nt	nt	nt	nt
COc1ccc(N2CC(O)(c3ccc(F)cc3)[N+]3=C2CCCC3)cc1 (centres undefined)	i	i	i	-81.1	i
CN(C(=O)COC(=O)/C=C/c1cccc([N+](=O)[O-])c1)C1CCS(=O)(=O)C1 (centres undefined)	i	2.8µM	i	i	1.8µM
CCOC(=O)c1sc2nc(-c3ccco3)c3c(c2c1N)CC(C)(C)OC3	?	13µM	?	i	10µM
O=C1CC[C@@H](S(=O)(=O)c2ccccc2)[C@H](c2ccccc2)N1Cc1ccccc1	nt	nt	nt	i	nt
COc1cccc(Cn2c(=O)cnc3cnc(OCc4ccccc4)nc32)c1	nt	nt	i	nt	nt
CC(=O)O[C@]1(C(C)=O)CC[C@H]2[C@@H]3C=C(Cl)C4=CC(=O)CC[C@]4(C)[C@H]3CC[C@@]21C	?	i	?	?	i
Cc1nn(Cc2cccc(F)c2)c(C)c1NC(=O)c1ccc(COc2ccccc2Cl)cc1	10µM	12.6µM	?	-75.6	11.2µM
CCSc1nc(C2CC2)cc(-c2cccs2)c1C#N	7.9µM	i	i	i	i
O=C(NC1CCN(Cc2ccccc2)CC1)C1CCN(S(=O)(=O)c2ccc(Cl)cc2)CC1	10µM	i	?	?	?
CCCCN(C(=O)NCCCCCCNC(=O)N(CCCC)C1CCS(=O)(=O)C1)C1CCS(=O)(=O)C1 (centres undefined)	i	nt	i	i	nt
Cc1ccc(C(=O)c2ccccc2C(=O)OCC(=O)NCCc2ccc(Cl)cc2Cl)cc1	i	i	?	i	i
Nc1ccc2c(c1)C(=O)c1ccc(N)cc1-2	?	i	i	i	?
C=C[C@@H]1c2cccc(C)c2N(S(=O)(=O)c2ccc(C)cc2)[C@H](c2ccc(OC(C)=O)cc2)C1(C#N)C#N	?	i	i	-79	i
CC(C#N)Sc1ccc(S(=O)(=O)N(C)C2CCCCC2)cn1 (centres undefined)	i	nt	i	-62	nt
O=C(CSc1nnnn1C1CC1)Nc1ccc(S(=O)(=O)N2CCOCC2)cc1	i	nt	i	i	nt
COc1ccc(C(=O)Nc2ccccc2C(=O)N/N=C/c2ccccn2)cc1OC	?	?	?	-109	?
COc1ccc(/C=N/NC(=O)c2ccc(CSc3nc(C)cc(C)n3)cc2)cc1O	?	i	?	-65.7	i
Cc1cc(C)c(/C=C/c2onc(C)c2S(=O)(=O)N2CCC(C(=O)Nc3ccc(Cl)c(C(F)(F)F)c3)CC2)c(C)c1	nt	i[7.34 µM]	?	-97	i[7.34 µM]

From PubChem BioAssay
